From PubChem BioAssay (NCATS)
Results filed as inconclusive are left out. The source made the active and inactive calls. Unless noted, calls come from the whole dose curve; as a rule, active = well fitted curve in the direction sought with a large enough effect; inconclusive = small, poorly fitted or top-dose-only effect, or another doubt; inactive = no such curve, though single readings can be large; an effect the other way counts as inactive or inconclusive.

Columns and labels:
[1] = HPAF-II 24hr Apoptosis Induction qHTS against the NCATS CANVASS Library (AID 1347356); note: 0% is about no effect
Method in brief: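 HPAF-II cells (500/well) exposed to compounds in 11-point series for 24 h at 37 degrees C; caspase-3/7 activity read by Caspase-Glo luminescence after 15 min at room temperature. Doxorubicin titration as control.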

[2] = HEK293 18hr Apoptosis Induction qHTS against the NCATS CANVASS Library (AID 1347357); note: 0% is about no effect
Method in brief: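 Caspase-Glo 3/7 luminescence (15 min, room temperature) measured apoptosis after an 18-hour, 37 degrees C exposure of HEK293 cells (500 cells/well) to compounds in 11 points.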

[3] = HPAF-II 12hr Apoptosis Induction qHTS against the NCATS CANVASS Library (AID 1347358); note: 0% is about no effect
Method in brief: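 HPAF-II cells, 500/well in DMEM + 10% FBS, exposed 12 hours at 37 degrees C to compound (11-point). Caspase-Glo 3/7 added for 15 min at room temperature; luminescence reflects caspase-3/7 activity.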

[4] = HEK293 24hr Apoptosis Induction qHTS against the NCATS CANVASS Library (AID 1347359); note: 0% is about no effect
Method in brief: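 HEK293 cells (500/well, DMEM + 10% FBS) were exposed to compounds in an 11-point series for 24 hours at 37 degrees C, then caspase-3/7 activity was read by Caspase-Glo DEVD luciferase luminescence after 15 min.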

[5] = HPAF-II 18hr Apoptosis Induction qHTS against the NCATS CANVASS Library (AID 1347360); note: 0% is about no effect
Method in brief: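 Caspase-3/7 activation was measured with luminescent Caspase-Glo 3/7 reagent (15 min, RT) in HPAF-II cancer cells (500 cells/well). Before detection, cells had been treated for 18 h at 37 C with compounds (11 points).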

[6] = HEK293 12hr Apoptosis Induction qHTS against the NCATS CANVASS Library (AID 1347361); note: 0% is about no effect
Method in brief: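 HEK293 cells (500/well, DMEM + 10% FBS) were exposed to natural products across an 11-point series for 12 hours at 37 degrees C. Caspase-3/7 activity was then measured with DEVD luciferase luminescence after 15 min at room temperature.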

[7] = biological target: Luciferin 4-monooxygenase (Photinus pyralis) (UniProt P08659); assay: Firefly luciferase counterscreen qHTS: Assay Interference Panel against the NCATS CANVASS Library (AID 1347363); note: 0% is about no effect
Chain of Luciferin 4-monooxygenase (Photinus pyralis) (P08659 whole entry, looked up): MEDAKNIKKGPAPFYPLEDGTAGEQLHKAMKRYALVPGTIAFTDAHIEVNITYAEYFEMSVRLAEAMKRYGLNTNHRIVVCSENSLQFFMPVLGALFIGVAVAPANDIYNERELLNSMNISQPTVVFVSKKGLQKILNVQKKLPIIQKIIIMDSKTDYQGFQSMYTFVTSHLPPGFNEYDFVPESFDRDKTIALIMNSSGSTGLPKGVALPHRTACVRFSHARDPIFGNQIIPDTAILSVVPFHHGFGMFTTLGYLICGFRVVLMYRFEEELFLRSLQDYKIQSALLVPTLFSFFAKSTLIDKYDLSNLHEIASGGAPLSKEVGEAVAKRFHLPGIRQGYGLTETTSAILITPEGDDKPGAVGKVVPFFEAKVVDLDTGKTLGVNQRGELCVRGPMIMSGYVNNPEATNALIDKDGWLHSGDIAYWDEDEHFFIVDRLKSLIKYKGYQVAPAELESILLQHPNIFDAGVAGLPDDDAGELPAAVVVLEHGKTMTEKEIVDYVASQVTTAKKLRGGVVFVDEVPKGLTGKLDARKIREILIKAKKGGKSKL
Method in brief: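 Purified P. pyralis luciferase was added to compounds (11-point series) preincubated 15 min at room temperature with substrate containing 0.013 mM D-luciferin and 0.013 mM ATP; luminescence was read after 5 min.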

[8] = 10-beta competent E. coli microbial cell viability qHTS against the NCATS CANVASS Library (AID 1347376); note: 0% is about no effect
Method in brief: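 10-beta competent E. coli (0.2 OD) were exposed overnight at 37C to compounds in an 11-point series. Viability was read as ATP-dependent BacTiter-Glo luminescence after 20 min at room temperature.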

[9] = DH5-alpha competent E. coli microbial cell viability qHTS against the NCATS CANVASS Library (AID 1347377); settings: outcome: dose series up to 46.1 µM unless noted
Method in brief: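 DH5-alpha E. coli suspension was exposed to an 11-point compound series overnight at 37 °C. Viable cells quantified by ATP luminescence (BacTiter-Glo) after 20 min at room temperature.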

[10] = Inflammasome Signaling qHTS Counterscreen: IL-1-beta AlphaLISA counterscreen against the NCATS CANVASS Library (AID 1347381);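 note: cell-free check with purified IL-1β in medium and no THP-1 cells; 0% is about no effect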
Method in brief: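 Cell-free interference check: compounds added to medium spiked with 4 pg purified IL-1β. Anti-IL-1β acceptor beads (6 ug/mL) with 0.6 nM biotinylated antibody added for 1 h at RT, then streptavidin donor beads (24 ug/mL) for 30 min in the dark. AlphaLISA read at 680/615 nm.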

[11] = Cytotoxicity qHTS for assessment of Hepg2 cells membrane integrity screened against the NCATS CANVASS Library (AID 1347387)
Method in brief: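 HepG2 cells (2000/well) attached overnight, then exposed 5 hr at 37C to compounds in an 11-point series (0.59 nM - 46 uM final). LDH release from damaged membranes read fluorometrically (CytoTox-ONE; 560/590 nm) after 10 min at room temperature.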

[12] = qHTS for activators of dead-cell proteases activity screened against the NCATS CANVASS Library (AID 1347392);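 note: luminescence from protease leaking out of membrane-damaged cells cleaving impermeant substrate; 0% is about no effect; rising signal means more cytotoxicity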
Method in brief: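 HepG2 cells (2000/well) attached 18 h at 37C, then exposed 5 h to compounds (11-point qHTS). Dead-cell protease activity read as luminescence from cell-impermeant AAF-aminoluciferin substrate after 15 min at room temperature.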

[13] = Redox Reaction Profiling qHTS: Assay Interference Panel against the NCATS CANVASS Library (AID 1347401);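 note: 100% = activation by 2 µM chloranil control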
Method in brief: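 Resazurin (5 uM) conversion to resorufin measured with 200 uM DTT in 50 mM HEPES pH 7.3, 50 mM NaCl. Compounds tested in 11-point qHTS series. Fluorescence (ex 525/em 598 nm) read before and after 15 min dark incubation.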

[14] = qHTS to identify inhibitors of the type 1 interferon - major histocompatibility complex class I in skeletal muscle: primary screen against the NCATS Mechanism Interrogation Plate v5.0 (MIPE) Libary (AID 1347411); note: potency is the fitted concentration of half-maximal effect; nearly all actives have a fitted effect of over 65% in size
Method in brief: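 Immortalized human myoblasts (C25cl48) with HiBit knocked into endogenous HLA-B*08:01 were stimulated with 4 ng/ml IFN-beta and given compounds in 11-point 1:3 titration from 46 uM. After 24 h at 37 C, lytic HiBiT luminescence was read.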

[15] = Primary qHTS for inhibitors of nuclear receptor binding SET domain protein 2 (NSD2) in an isogenic RCH-ACV NSD2 p.E1099K mutant (9B) (AID 1645876); note: potency is the fitted concentration of half-maximal effect; nearly all actives have a fitted effect of over 70% in size
[16] = Primary qHTS for inhibitors of nuclear receptor binding SET domain protein 2 (NSD2) in an RCH-ACV wild type WT cells (2C) (AID 1645877); note: potency is the fitted concentration of half-maximal effect; nearly all actives have a fitted effect of over 70% in size
[17] = biological target: Glutathione peroxidase 1 (Homo sapiens) (UniProt P07203); assay: Primary qHTS Assay for Inhibitors of Recombinant Selenoprotein Glutathione Peroxidase 1 (GPX1) (AID 1845191); note: nearly all actives have a fitted effect of over 65% in size
Chain of Glutathione peroxidase 1 (Homo sapiens) (P07203 whole entry, looked up): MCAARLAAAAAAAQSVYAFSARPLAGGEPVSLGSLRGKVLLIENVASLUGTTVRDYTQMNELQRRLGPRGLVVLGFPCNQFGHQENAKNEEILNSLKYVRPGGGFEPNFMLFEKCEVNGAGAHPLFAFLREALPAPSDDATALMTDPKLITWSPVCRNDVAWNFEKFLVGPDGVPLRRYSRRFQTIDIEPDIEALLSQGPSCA
Method in brief: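 Recombinant GPX1 (10 nM final) was preincubated with compound for 30 min at room temperature, then reacted with 1 mM GSH, 0.5 mM CHP, 0.5 mM NADPH and 100 nM glutathione reductase; NADPH fluorescence (340/450 nm) was read at 0 and 15 min.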

[18] = biological target: Phospholipid hydroperoxide glutathione peroxidase GPX4 (Homo sapiens) (UniProt P36969); assay: Primary qHTS Assay for Inhibitors of Recombinant Selenoprotein Glutathione Peroxidase 4 (GPX4) (AID 1845192); settings: outcome: dose series up to 50 µM unless noted; note: % is set by controls: 0 for no effect and ±100 for the full control effect; nearly all actives have a fitted effect of over 65% in size
Chain of Phospholipid hydroperoxide glutathione peroxidase GPX4 (Homo sapiens) (P36969 whole entry, looked up): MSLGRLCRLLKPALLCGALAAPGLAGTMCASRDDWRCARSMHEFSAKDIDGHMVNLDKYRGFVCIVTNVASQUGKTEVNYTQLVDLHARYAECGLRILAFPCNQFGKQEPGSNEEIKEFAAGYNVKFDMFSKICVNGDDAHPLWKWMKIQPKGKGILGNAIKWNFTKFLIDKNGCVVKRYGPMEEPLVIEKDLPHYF
Method in brief: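 GR-coupled readout: 100 nM GR, 1 mM GSH, 0.5 mM NADPH; NADPH fluorescence (ex 340/em 450 nm) read at t=0 and after 15 min RT. GPX4 200 nM, preincubated 30 min with compound; substrate 0.5 mM CHP.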

[19] = qHTS drug screen for cell cycle checkpoint inhibitors in PARPi-resistant BRCA-mutant ovarian cancer cell lines. (AID 1963452; calls by dose curve); settings: PEO1/OlaR viability, CellTiter-Glo luminescence, 96 h, stronger effect = lower value
Method in brief: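 PEO1, PEO4 and PEO1/OlaR ovarian cancer cells, 600 per well, exposed 96 h at 37C to a dilution series. Viability read by CellTiter-Glo luminescence, normalized to DMSO and empty wells; activity summarized as Z-AUC.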

[20] = qHTS assay to identify inhibitors of the type 1 interferon - major histocompatibility complex class I in skeletal muscle: Counter screen cell viability and HiBit confirmation (AID 1347412); settings: iHSKM muscle cells + IFN-b, HiBiT or CellTiter-Glo, 24 h, at 45.9 µM (top of the series); note: % is set by controls: 0 for no effect and ±100 for the full control effect; nearly all actives have a fitted effect of over 60% in size
Method in brief: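 After 24 h with human IFN-beta (4 ng/ml) and compound titrations (top 46 uM final, 1:3, 12 points), HLA-B HiBit myoblasts were lysed for either Nano-Glo HiBiT luminescence or CellTiter Glo viability on paired plates.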

C=C[C@]1(C)CC[C@@H]([C@H](C)C(=O)/C=C/C(C)(C)O)O1
inactive: outcome [1] | Potency [2] | Potency [3] | Potency [4] | Potency [5] | outcome [6] | Potency [7] | outcome [8] | outcome [9] | outcome [10] | outcome [11] | Potency [12] | Potency [13]

CC[C@H]1[C@@H](C)[C@@H](c2cc(OC)c(OC)cc2OC)[C@H](C)[C@@H](c2cc(OC)c(OC)cc2OC)[C@@]12C=C(OC)C(=O)C=C2OC
inactive: outcome [1] | Potency [2] | Potency [4] | outcome [6] | Potency [7] | outcome [8] | outcome [9] | outcome [10] | outcome [11] | Potency [12] | Potency [13]

C[C@@H]1C[C@H](N)C[C@H](c2ccncc2NC(=O)c2ccc(F)c(-c3c(F)cccc3F)n2)C1
-0.644: Z-AUC ([19]; measured here: PEO1 parental Z-AUC)
inactive: Potency [17] | Potency [18] | Z-AUC [19] -0.973 | activity change, negative = inhibition ([20]; HiBiT) -24.5% | activity change, negative = inhibition ([20]; Viability) -19.6%
active: Potency [14] 26.2 µM | Potency [15] 14.8 µM | Potency [16] 11.8 µM
-0.817: Z-AUC ([19]; measured here: PEO4 Z-AUC)

O=C1CCC(=O)N(O)CCCCCNC(=O)CCC(=O)N(O)CCCCCNC(=O)CCC(=O)N(O)CCCCCN1
inactive: outcome [1] | Potency [2] | Potency [3] | Potency [4] | Potency [5] | outcome [6] | Potency [7] | outcome [8] | outcome [9] | outcome [10] | outcome [11] | Potency [12] | Potency [13]

CO[C@@H]1[C@H](O)[C@@H](C)O[C@@H](OC[C@@H]2C(C)OC(=O)/C=C/[C@H](C)C(O[C@@H]3O[C@H](C)CC4(OC(=O)O[C@@H]4C)C3O)[C@@H](C)CC(C)C(=O)/C=C/[C@H]3OC23)[C@@H]1OC (stereo partly drawn)
inactive: outcome [1] | Potency [3] | Potency [5] | Potency [7] | outcome [8] | outcome [9] | outcome [10] | outcome [11] | Potency [12] | Potency [13]

C[C@H]1CCC2(OC1)O[C@H]1C[C@H]3[C@@H]4CC(=O)[C@]5(O)C[C@H](O)CC[C@@]5(C)[C@H]4CC[C@@]3(C)[C@H]1[C@H]2C (stereo partly drawn)
inactive: outcome [1] | Potency [2] | Potency [3] | Potency [4] | Potency [5] | outcome [6] | Potency [7] | outcome [8] | outcome [9] | outcome [10] | outcome [11] | Potency [12] | Potency [13]

COC(=O)[C@@]1(C)CCC[C@]2(C)c3cc(OC)ccc3CC[C@@H]12
inactive: outcome [1] | Potency [2] | Potency [3] | Potency [4] | Potency [5] | outcome [6] | Potency [7] | outcome [8] | outcome [9] | outcome [10] | outcome [11] | Potency [12] | Potency [13]
